According to PubChem BioAssay AID1533 (PCMD, 2009):
In all, about 160,000 compounds went through this assay and about 45 (0.03%) were called active. No stated cut-off is given here; in the data, active means inhibition mostly above about 34% (no sharp cut-off); inconclusive means no clear call, values can overlap the other calls; inactive means mostly below about 22%. Shown is part of a subset that was picked to be rich in actives.

Target: dTDP-4-dehydrorhamnose reductase (Mycobacterium tuberculosis (strain ATCC 25618 / H37Rv)) + dTDP-4-dehydrorhamnose 3,5-epimerase (Mycobacterium tuberculosis (strain ATCC 25618 / H37Rv)) (UniProt P9WH09+P9WH11)
Sequence (P9WH09 whole entry, looked up): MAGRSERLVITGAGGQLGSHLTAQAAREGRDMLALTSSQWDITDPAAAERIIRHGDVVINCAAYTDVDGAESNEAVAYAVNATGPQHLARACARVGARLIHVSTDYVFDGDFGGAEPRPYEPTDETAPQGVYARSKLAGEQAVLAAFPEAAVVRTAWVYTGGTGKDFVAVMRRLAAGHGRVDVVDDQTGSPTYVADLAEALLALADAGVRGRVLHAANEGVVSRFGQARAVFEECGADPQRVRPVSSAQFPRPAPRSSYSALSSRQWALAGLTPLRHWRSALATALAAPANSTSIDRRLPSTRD
Sequence (P9WH11 whole entry, looked up): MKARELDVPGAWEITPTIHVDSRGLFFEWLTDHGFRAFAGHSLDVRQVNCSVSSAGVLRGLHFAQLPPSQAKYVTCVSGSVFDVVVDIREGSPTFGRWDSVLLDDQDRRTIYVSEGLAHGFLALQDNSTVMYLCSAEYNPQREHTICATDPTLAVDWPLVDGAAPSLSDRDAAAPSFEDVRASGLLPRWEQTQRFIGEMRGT
Experiment: M. tuberculosis RmlC/RmlD coupled enzyme inhibitors, primary screen, biochemical, compound mixtures, 384-well, from 1536-well plates (AID 1533)
Conditions: RmlC+RmlD coupled enzyme assay, percent inhibition, primary screen in compound mixtures, stronger effect = higher value

Row | Structure (SMILES) | inhibition (at 3.6 µM) | inhibition (measured here: mean retest inhibition, at 5.5 µM) [%]
1 | O=C(Nc1ccccc1)Nc1ccc(C(F)(F)F)cn1 | -12.1% (inactive) | 
2 | CCn1c(CSCc2c(Cl)cccc2Cl)n[nH]c1=S | -0.03% (inactive) | 
3 | CCC(O)C1CCN(Cc2cn(-c3ccc(OC)cc3)nc2-c2cccc(F)c2)CC1 (stereo not drawn) | -7.8% (inactive) | 
4 | CCOc1ccc2nc(NCCNC(=O)C(C)(C)C)c(C)cc2c1 | -1% (inactive) | 
5 | CCN(CC)S(=O)(=O)c1ccc(NC(=O)c2cccnc2Cl)c(NC(=O)c2cccnc2Cl)c1 | 9.89% (inactive) | 
6 | CC1=NNC(=O)C1CC(=O)N/N=C/c1ccncc1 (stereo not drawn) | 8.8% (inactive) | 
7 | CC(C)(C)NC(=O)/C(=C/c1cccnc1)NC(=O)c1ccco1 | -0.65% (inactive) | 
8 | Oc1oc(-c2ccccc2Br)nc1/C=N/c1ccccn1 | 2.05% (inactive) | 
9 | Cc1ccc(OCC(=O)Nc2nnc(-c3ccco3)s2)cc1 | -5.61% (inactive) | 
10 | OCC(O)CN(c1ccccc1)c1ccccc1 (stereo not drawn) | 15.9% (inactive) | 
11 | COc1cccc(CNn2cn[nH]c2=S)c1OCc1ccccc1 | -3.37% (inactive) | 
12 | COc1ccc(NC(=O)CSc2ncnc3[nH]ncc23)cc1 | -14.6% (inactive) | 
13 | COc1ccccc1Cn1c(CO)nc2ccccc21 | 17.8% (inactive) | 
14 | OCC1(Cc2ccccc2C(F)(F)F)CCN(Cc2ccncc2)CC1 | 9.49% (inactive) | 
15 | CCOC(=O)c1ccc(S(=O)(=O)N(CCO)Cc2cc3cc(OC)c(OC)cc3[nH]c2=O)cc1 | -8.54% (inactive) | 
16 | COc1ccc2[nH]c(=S)cc(C)c2c1 | 1.84% (inactive) | 
17 | COc1ccc2[nH]c(C(=O)Nc3ccccc3Cl)cc2c1 | -0.28% (inactive) | 
18 | COc1cc(CN2CCNC(=O)C2CC(=O)NCCc2ncccc2C)cc(OC)c1 (stereo not drawn) | -11.4% (inactive) | 
19 | CCCCSc1nnc2c(n1)OC=Nc1ccccc1-2 | 11.2% (inactive) | 
20 | O=C(Nc1ccccc1F)c1ccc(Cn2cc(Br)cn2)cc1 | -3.16% (inactive) | 
21 | Cc1c(NC(=O)CN2C(=O)C(=O)N(Cc3ccccc3)C2=O)c(=O)n(-c2ccccc2)n1C | 7.63% (inactive) | 

Row | Structure (SMILES) | inhibition (at 3.6 µM) | inhibition (measured here: mean retest inhibition, at 5.5 µM) [%]
22 | CN1CCN(c2ncc3c(n2)CC(c2ccccc2F)CC3=O)CC1 (stereo not drawn) | 2.14% (inactive) | 
23 | CC(C)OCCCNC(=O)c1ccc(C2SCC(=O)N2Cc2ccco2)cc1 (stereo not drawn) | 1.23% (inactive) | 
24 | O=[N+]([O-])/C(N=Nc1ccccc1)=N\Nc1ccccc1 | -9.57% (inactive) | 
25 | CN(CCC1CCOCC1)Cc1cn[nH]c1-c1ccc(-c2ccccc2)cc1 | 9.21% (inactive) | 
26 | O=C(c1ccc(=O)oc1)N1CCC(C(O)(c2ccccc2)c2ccccc2)CC1 | 7.4% (inactive) | 
27 | O=C1C2C3C=CC(C3)C2C(=O)N1c1ccc(S(=O)(=O)Nc2nccs2)cc1 (stereo not drawn) | -2.55% (inactive) | 
28 | CCCCCN(C(=O)NC(=O)Nc1cccc(C)c1C)S(C)(=O)=O | -12.7% (inactive) | 
29 | C=CCN(CC=C)C(=O)COC(=O)c1n[nH]c2ccccc12 | 5.16% (inactive) | 
30 | Cc1ccc(NC(=O)c2ccc(S(=O)(=O)NCC3CCCO3)cc2)cc1C (stereo not drawn) | 0.36% (inactive) | 
31 | CC(C)c1nc(SCC(=O)NC(=O)NC(C)(C)C)n[nH]1 | -8.54% (inactive) | 
32 | COc1ccc(CCN2C(=O)N(c3ccc(OC)cc3)C(=O)C2CC(=O)Nc2ccc(OC)cc2)cc1 (stereo not drawn) | -9.07% (inactive) | 
33 | C=CCNC(=S)N1CCc2[nH]c3ccccc3c2C1 | -7.26% (inactive) | 
34 | CN(C)CCOc1cccc(Br)c1 | 11.8% (inactive) | 
35 | Cc1cc(C(=O)OCC(=O)Nc2nccs2)c2ccccc2n1 | 9.68% (inactive) | 
36 | Cc1ccc(/C=N/NC(=O)CSc2ccccn2)o1 | 70% (inactive) | -5.62
37 | O=C(Nc1nc2ccc([N+](=O)[O-])cc2s1)c1ccncc1 | 8.08% (inactive) | 
38 | CC(=O)N1N=C(c2ccncc2)OC1(Cc1ccccc1)Cc1ccccc1 | 9.53% (inactive) | 
39 | Cn1nc(C(C)(C)C)c([N+](=O)[O-])c1C(N)=O | 11.8% (inactive) | 
40 | O=C1/C(=C/c2cccs2)SC(=S)N1C1CCS(=O)(=O)C1 (stereo not drawn) | 1.03% (inactive) | 
41 | CSc1ccccc1NC(=O)CN(C)CC(=O)Nc1cccc(Br)c1 | 6.55% (inactive) | 
42 | CCOC(=O)C(CC)/C(C)=N\NC(=O)c1cccc(C)c1 (stereo not drawn) | 9.71% (inactive) | 

Row | Structure (SMILES) | inhibition (at 3.6 µM) | inhibition (measured here: mean retest inhibition, at 5.5 µM) [%]
43 | O=c1ccnc(Nc2ccc(Cl)cc2)[nH]1 | 6.37% (inactive) | 
44 | CCCc1nc2oc3c(=O)[nH]cnc3c2c2c1COC(C)(C)C2 | -9.43% (inactive) | 
45 | N/C(=N\OC(=O)CCCC(=O)O)c1ncc(C(F)(F)F)cc1Cl | 2.53% (inactive) | 
46 | O=S(=O)(c1ccccc1)N1CN(Cc2ccc(F)cc2)c2nc3ccccc3nc21 | -11.9% (inactive) | 
47 | Cc1nc2cccnc2nc1C | -6.92% (inactive) | 
48 | COc1ccc(CNC(=O)COC(=O)/C=C/c2ccc(S(=O)(=O)N3CCOCC3)cc2)cc1 | -2.01% (inactive) | 
49 | O=C(COC(=O)c1ccc(Cl)nc1)NCc1cccs1 | -9.13% (inactive) | 
50 | O=C(C[n+]1ccc2c(c1)nnn2-c1ccccc1)c1ccc(Cl)cc1 | -3.04% (inactive) | 
51 | COc1ccc(NS(=O)(=O)c2ccc(N3CCOCC3)c(NC(=O)c3ccccc3Br)c2)cc1 | -4.87% (inactive) | 
52 | CN(c1ccccc1)S(=O)(=O)c1cc(C(=O)OCC(=O)N2CCN(C(=O)c3ccco3)CC2)ccc1Cl | 3.76% (inactive) | 
53 | CCOc1ccc(CCN2C(=O)c3cccnc3C2=O)cc1OCC | 3.14% (inactive) | 
54 | O=C(O)C(NS(=O)(=O)c1cccc2nsnc12)c1ccccc1 (stereo not drawn) | -10.9% (inactive) | 
55 | COc1ccc([N+](=O)[O-])cc1N(CC(O)CN(CC(C)C)CC(C)C)S(=O)(=O)c1ccc(C)cc1 (stereo not drawn) | 2.56% (inactive) | 
56 | O=c1[nH]nc(SCCS(=O)(=O)c2ccc(F)cc2)n1-c1ccccc1C(F)(F)F | -9.62% (inactive) | 
57 | C/C(CCc1ccccc1)=N\NC(=O)c1ccc(CN2CCOCC2)cc1 | 6.96% (inactive) | 
58 | CCN(CC)c1ccc(NC(=O)C2CCC(CNc3c(N4CCCC4)c(=O)c3=O)CC2)c(C)c1 (stereo not drawn) | 6.36% (inactive) | 
59 | Cc1nnc2n1N=C(c1ccc3c(c1)NC(=O)CO3)CS2 | -5.45% (inactive) | 
60 | C/C(=N\NC(=O)c1nc(C)cc(C)n1)c1ccccc1 | -2.86% (inactive) | 
61 | OC(c1ccccc1)C(CN1CCOCC1)c1ccccc1 (stereo not drawn) | 7.15% (inactive) | 
62 | CCOC(=O)COc1nc(C)cc(C(F)(F)F)c1C#N | 2.06% (inactive) | 
